This is part of a sample that, as a whole, favours compounds with a hit. Of some 83,000 tested, about 20% had one in any assay.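 Assay: single dose, 48 h. Readout: percent growth (0 = no net growth; negative = cell death). Active: <10.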 Values without a mark were called inactive. Activity calls are given as the source filed them.
Assays:
Assay in all cases: NCI-60 one-dose screen, 48 h (100 = growth as untreated, 0 = no growth, -100 = all killed)
NCI-H23 lung = conditions: 10 µM
HOP-92 NSCLC = conditions: 10 µM
K-562 leukemia = conditions: 10 µM
MDA-MB-231 breast = conditions: 10 µM
RXF 393 renal = conditions: 10 µM
LOX IMVI melanoma = conditions: 10 µM
UO-31 renal = conditions: 10 µM
CCRF-CEM leukemia = conditions: 10 µM
MOLT-4 leukemia = conditions: 10 µM
SR leukemia = conditions: 10 µM
HS 578T breast = conditions: 10 µM
SW-620 colon = conditions: 10 µM
HCC-2998 colon = conditions: 10 µM
KM12 colon = conditions: 10 µM
MDA-MB-468 breast = conditions: 10 µM unless noted
COLO 205 colon = conditions: 10 µM
SK-MEL-5 melanoma = conditions: 10 µM
EKVX NSCLC = conditions: 10 µM
OVCAR-4 ovarian = conditions: 10 µM

SMILES | growth (NCI-H23 lung) | growth (HOP-92 NSCLC) | growth (K-562 leukemia) | growth (MDA-MB-231 breast) | growth (RXF 393 renal) | growth (LOX IMVI melanoma) | growth (UO-31 renal) | growth (CCRF-CEM leukemia) | growth (MOLT-4 leukemia) | growth (SR leukemia) | growth (HS 578T breast) | growth (SW-620 colon) | growth (HCC-2998 colon) | growth (KM12 colon) | growth (MDA-MB-468 breast) | growth (COLO 205 colon) | growth (SK-MEL-5 melanoma) | growth (EKVX NSCLC) | growth (OVCAR-4 ovarian) [%]
CC[C@@]12CC(C(=O)OC)=C3Nc4cc5c(cc4[C@@]34CCN(C[C@H]3O[C@H]31)[C@@H]24)[C@@H]1[C@H](O5)[C@@H](O)[C@@]2(CC)CC(C(=O)OC)=C3Nc4cc(OC)ccc4[C@@]34CCN1[C@@H]24 | 1.41% (active) | 21.2% | 2.66% (active) | 18% | -37.8% (active) | -64.9% (active) | 10.1% | 15% | -4.22% (active) | -16.2% (active) | -6.21% (active) | 16.3% | -65% (active) | 10.2% | -56.3% (active) |  |  |  | 
O=C(NCCCCC(c1ccc(F)cc1)c1ccc(F)cc1)Nc1ccc([N+](=O)[O-])c(C(F)(F)F)c1 | -10.2% (active) | -36.2% (active) |  | -70% (active) | -41.3% (active) | -73.8% (active) |  | -38.8% (active) |  |  | -3.33% (active) | 8.81% (active) | 7.86% (active) | 2.48% (active) | -31.7% (active) | -100% (active) | -100% (active) |  | 
CC(=O)Oc1ccccc1C(=O)[Se]C(=NC(C)C)NC(C)C |  | -49.2% (active) | -29.6% (active) | -50.5% (active) | -98.3% (active) | -80% (active) | -100% (active) | -1.77% (active) | -15.4% (active) | -27.5% (active) | -15.6% (active) | -72.4% (active) | -91% (active) | -89.6% (active) | -64.4% (active) |  |  |  | 
CC(C)N=C([Se])NC(=O)c1ccccc1 |  | -34.3% (active) | 15.9% | -48.6% (active) | -83.7% (active) | -37.3% (active) |  | 5.47% (active) | 2.86% (active) | -9.62% (active) | -2.5% (active) | -20.9% (active) | -35.5% (active) | -8.34% (active) | -46% (active) |  |  | -56.8% (active) | 
O=C(/C=C/c1ccc(Cl)cc1Cl)c1nc2ccccc2n1Cc1ccc(Br)cc1 | 72.3% | 65.8% | 53.5% |  | 58.2% |  |  | 5.89% (active) | 15.4% | 14.4% |  |  | 70.4% | 82.7% | 48.9% |  | 85% | 61.6% | 73.7
O=C(/C=C/c1ccco1)c1nc2ccccc2n1Cc1ccc(Br)cc1 | 27.4% | 3.99% (active) | 7% (active) |  | -1.81% (active) |  |  | -6.79% (active) | 3.6% (active) | 4.72% (active) |  |  | 12.7% | 20.7% | -14.5% (active) | 69.7% |  | 17.8% | 
CC12OOC(C)(OO1)C2CCC(=O)NCCNc1ccnc2cc(Cl)ccc12 (configuration not stated) | 92.6% | 111% | 39.4% | 96.6% | 102% | 3.57% (active) |  | 80.6% | 98.6% | 21.4% | 99.8% | 80.6% | 99.7% | 101% | 82.7% |  |  | 88.6% | 96.8
Cc1c2oc3c(C)ccc(C(=O)N[C@@H]4C(=O)N[C@H](C(C)C)C(=O)N5CCC[C@H]5C(=O)N(C)CC(=O)N(C)[C@@H](C(C)C)C(=O)OC4C)c3nc-2c(C(=O)N[C@@H]2C(=O)N[C@H](C(C)C)C(=O)N3CC(=O)C[C@H]3C(=O)N(C)CC(=O)N(C)[C@@H](C(C)C)C(=O)OC2C)c(N)c1=O (some centres not stated) | -38.9% (active) | -17.7% (active) |  | 1.92% (active) | -78.8% (active) | -0.489% (active) | 3.68% (active) | 2.91% (active) |  |  | 5.64% (active) | 6.93% (active) | -20% (active) | 2.23% (active) | -37.7% (active) | -71% (active) | -48.6% (active) |  | 21
CC(=C\C(=O)Oc1ccc2c3c1OC1C(O)CCC4(O)C(C2)N(CC2CCC2)CCC314)/C=C1\CCCc2ccccc21 (configuration not stated) | 64.3% | 34.2% | 19.7% | 75.3% | 37.7% | 5.47% (active) | 33.8% |  | 31.1% |  | 59.8% | 28.4% | 31.2% | 40.5% | -15.4% (active) |  | 45.5% |  | 55.6

— PubChem BioAssay (NCI)
